Source: PubChem BioAssay (NCI)
The panel holds about 83,000 compounds, 20% with a hit somewhere; the sample as a whole holds those more often.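 Plates (96-well) were seeded with cells, treated with compound at one concentration, and incubated for 48 hours before percent growth was determined.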 Values without a mark were called inactive. The source made the active and inactive calls. Rule for the calls: active = growth percent below 10; inactive = the rest.

Assays:
Assay in all cases: NCI-60 one-dose screen, 48 h (100 = growth as untreated, 0 = no growth, -100 = all killed)
Conditions in all cases: 10 µM unless noted
NCI-H23 lung = tested on: NCI-H23 lung
NCI-H226 lung = tested on: NCI-H226 lung
NCI-H322M lung = tested on: NCI-H322M lung
HOP-62 NSCLC = tested on: HOP-62 NSCLC
NCI-H460 lung = tested on: NCI-H460 lung
HOP-92 NSCLC = tested on: HOP-92 NSCLC
NCI-H522 lung = tested on: NCI-H522 lung
A549/ATCC NSCLC = tested on: A549/ATCC NSCLC
786-0 renal = tested on: 786-0 renal
COLO 205 colon = tested on: COLO 205 colon
DU-145 prostate = tested on: DU-145 prostate
K-562 leukemia = tested on: K-562 leukemia
MALME-3M melanoma = tested on: MALME-3M melanoma
MDA-MB-231 breast = tested on: MDA-MB-231 breast
SF-268 CNS = tested on: SF-268 CNS
SF-295 CNS = tested on: SF-295 CNS
SF-539 CNS = tested on: SF-539 CNS
UACC-257 melanoma = tested on: UACC-257 melanoma
M14 melanoma = tested on: M14 melanoma

Row | SMILES | growth (NCI-H23 lung) | growth (NCI-H226 lung) | growth (NCI-H322M lung) | growth (HOP-62 NSCLC) | growth (NCI-H460 lung) | growth (HOP-92 NSCLC) | growth (NCI-H522 lung) | growth (A549/ATCC NSCLC) | growth (786-0 renal) | growth (COLO 205 colon) | growth (DU-145 prostate) | growth (K-562 leukemia) | growth (MALME-3M melanoma) | growth (MDA-MB-231 breast) | growth (SF-268 CNS) | growth (SF-295 CNS) | growth (SF-539 CNS) | growth (UACC-257 melanoma) | growth (M14 melanoma)
1 | COc1ccc(C2CC(c3cccc(Nc4ccncc4)c3)=NN2c2ccc(Cl)cc2)cc1 (configuration not stated) | 83% | 88.8% | 73.7% | 25.3% | -85.9% (active) | 51.5% | -23% (active) | 35.9% | 102% | -65.9% (active) | 23.6% | 0.0732% (active) | -49.9% (active) | 40.6% | 62.1% | 53.9% | 76.4% | 12.6% | 100%
2 | Fc1ccc(C2CC(c3cccc(Nc4ccncc4)c3)=NN2c2ccc(Cl)cc2)cc1 (configuration not stated) | 88.6% | 91.4% | 78% | 64.9% | -53.9% (active) | 52.2% | 83.1% | 52.6% | 104% | -59.8% (active) | 52% | 1.22% (active) | 33.1% | 60.7% | 77.9% | 66.5% | 84.1% | 80.8% | 101%
3 | O=C(CN1CCOCC1)Nc1ccc2ncnc(Nc3ccc(Oc4cccc(F)c4)c(Cl)c3)c2c1 | 96.7% | 89.8% | 20.1% | 84.9% | 80.2% | 67.4% | 20.7% | 66.3% | 74.3% | 91.7% | 48.3% | 56.8% | 88.3% | 74.3% | 70.9% | 84.2% | 85% | 89.1% | 74.5%
4 | O=C1CCCCCCCCC(O)C(O)CCCC(c2cccs2)O1 (configuration not stated) | 91% | 99.5% | 113% | 87.6% | 106% | 82.7% | 91.7% | 82.7% | 98.8% | 108% | 117% | 96% | 107% | 84.8% | 95.9% | 93.7% | 106% | 60.9% | 99.7%
5 | Clc1nc(Cl)c2ncn(CC3(Cn4cnc5c(Cl)nc(Cl)nc54)COC3)c2n1 | -70.2% (active) | -81.3% (active) | -100% (active) | -82.3% (active) | -65.5% (active) | -91.9% (active) | -89.1% (active) | -77% (active) | -98.7% (active) | -76.6% (active) | -100% (active) | -70.4% (active) | -69.8% (active) | -88.9% (active) | -73.7% (active) | -83.6% (active) | -93.4% (active) | -90.9% (active) | -92.7% (active)
6 | Cc1nc2sc(C(=O)Nc3ccccc3)c(N)c2cc1C(=O)c1ccc(C(F)(F)F)cc1 | 93.5% | 99.6% | 102% | 91.1% | 70.2% | 116% | 89.1% | 42.8% | 95.3% | 104% | 106% | 101% | 101% | 101% | 101% | 94.2% | 93.5% | 101% | 93.4%
7 | COc1ccc(-c2nc(N/N=C/c3cccc(O)c3)nc(N3CCOCC3)c2C#N)cc1 | 99.5% | 98.1% | 95% | 90.7% | 83.8% | 47.7% | 79.1% | 81.7% | 44.1% | 74.1% | 56% | 58.3% | 65.9% | 74.9% | 78.8% | 69.7% | 54.5% | 57.9% | 57.5%
8 | CN1CCN(CCCNc2nccc(-c3c(-c4ccc(F)c(O)c4)nc4sccn34)n2)S1(=O)=O | 94.2% | 105% | 115% | 104% | 101% | 70.7% | 74.4% | 103% | 126% | 29.8% | 97.7% | 66% | -10.4% (active) | 70.8% | 104% | 101% | 113% | 33.8% | 20%
